Measured values published in PubChem BioAssay (Tox21).
Results filed as inconclusive are left out. Calls of active or inactive are those of the source. Unless noted, calls come from the whole dose curve.

Columns and labels:
[1] = target: Thyrotropin receptor (Homo sapiens) (UniProt P16473); assay: qHTS assay to identify small molecule agonists of the thyroid stimulating hormone receptor (TSHR) signaling pathway (AID 1224843); note: nearly all actives have a fitted effect of over 45% in size
Method in brief: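 HEK293/TSHR, 800 cells/well; cpd 30 min RT; add cAMP-d2 + anti-cAMP-cryptate, 1 h RT; fluorescence read on plate reader. 15-pt titration, n=3.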

[2] = qHTS assay to identify small molecule agonists of the hypoxia (HIF-1) signaling pathway - cell viability counter screen (AID 1224844); note: nearly all actives have a fitted effect of over 50% in size
Method in brief: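 Viability counter screen: HRE-bla ME-180 cells plated 5 hrs before compound addition, treated 17 hrs at 37C and 5% CO2, then CellTiter-Glo added after the FRET reporter read; luminescence after 30 min.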

[3] = qHTS assay to identify small molecule agonists of H2AX (AID 1224845; active = well fitted activation curve with a large enough effect in the signal ratio in the repeat runs, not every such curve was filed as active; the % refers to the signal ratio)
Method in brief: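 Wild-type CHO-K1 cells, plated overnight, exposed 3hr at 37C to 15 concentrations (0.76% DMSO final). Lysed, then HTRF anti-pH2AX (S139) cryptate and anti-H2AX-d2 antibodies, 24 hr room temperature; 665/620 nm emission read.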

[4] = qHTS assay to identify small molecule agonists of the hypoxia (HIF-1) signaling pathway (AID 1224846; active = well fitted activation curve with a large enough effect in the signal ratio in the repeat runs, not every such curve was filed as active; the % refers to the signal ratio)
Method in brief: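 Agonist mode reporter screen. ME-180 cells stably expressing bla under HRE control received test compounds in DMSO for 17 hrs (37C, 5% CO2), and beta-lactamase activity was then detected with the CCF4-AM FRET substrate.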

[5] = qHTS assay to identify small molecule agonists of H2AX - cell viability counter screen (AID 1224847); note: top concentration of the series differs between compounds; nearly all actives have a fitted effect of over 30% in size
Method in brief: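 Read-out: CellTiter-Glo luminescence, 30 min RT. Cells: wild-type CHO-K1, 1000/well, 10% FBS, plated overnight at 37C. Treatment: 15 concentrations, 3 hr, 37C, 0.76% DMSO.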

[6] = qHTS assay to identify small molecule agonists of the estrogen related receptor (ERR) signaling pathway from Tox21 library (AID 1224849); settings: ERR reporter cell line, ONE-Glo luciferase, 18 h; at 92.4 µM (top of the series) unless noted; note: nearly all actives have a fitted effect of over 15% in size
Method in brief: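 Quantitative HTS in agonist format: NTP ERR cell line, compounds transferred in DMSO after 6 h plating, 18 h incubation at 37 C, ONE-Glo luminescence endpoint.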

[7] = qHTS RealTime-Glo MT Cell Viability Assay in HepG2 cells - 24 hour (AID 1224867; active = well fitted curve in the direction sought with a large enough effect in the repeat runs; an effect the other way counts as inactive or inconclusive; note: nearly all actives have a fitted effect of over 50% in size)
Method in brief: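 HepG2 cells (600/well) were dispensed with RealTime-Glo reagents, incubated 5 h at 37 °C, then treated with compounds in DMSO for up to 40 h. Nonlytic NanoLuc luminescence reflecting viable cells was read at each stated time point.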

[8] = qHTS RealTime-Glo MT Cell Viability Assay in HEK293 cells - 32 hour (AID 1224868; active = well fitted curve in the direction sought with a large enough effect in the repeat runs; an effect the other way counts as inactive or inconclusive; note: top concentration of the series differs between compounds; nearly all actives have a fitted effect of over 50% in size)
Method in brief: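 HEK293 cells seeded with NanoLuc/prosubstrate reagent, rested 5 h at 37 C, then dosed and kept at 37 C up to 40 h. Nonlytic real-time luminescence from viable cells read at 0, 8, 16, 24, 32 and 40 h.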

[9] = A CellTox Green Cytotoxicity Assay to monitor cytotoxicity in HEK293 cells - 0 hour (AID 1224869; active = well fitted curve in the direction sought with a large enough effect in the repeat runs; an effect the other way counts as inactive or inconclusive; note: nearly all actives have a fitted effect of over 50% in size)
Method in brief: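 Dead-cell fluorescence measured kinetically: asymmetric cyanine dye, HEK293, 600 cells/well, 5 h settle, 23 nL cpd/DMSO, 37 C, reads 0–40 h every 8 h.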

[10] = qHTS assay to identify small molecule antagonists of the estrogen related receptor (ERR) signaling pathway from Tox21 library (AID 1224848; active = well fitted curve in the direction sought with a large enough effect in the repeat runs; an effect the other way counts as inactive or inconclusive; note: nearly all actives have a fitted effect of over 50% in size)
Method in brief: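 Compounds dissolved in DMSO are pin-transferred onto ERR reporter cells (2,000 per well) that have settled for 6 h at 37 C. Plates then incubate 18 h at 37 C before ONE-Glo luciferase reagent and a luminescence read 30 min later.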
% is set by controls: 0 for no effect and ±100 for the full control effect.

Chain of Thyrotropin receptor (Homo sapiens) (P16473 whole entry, looked up): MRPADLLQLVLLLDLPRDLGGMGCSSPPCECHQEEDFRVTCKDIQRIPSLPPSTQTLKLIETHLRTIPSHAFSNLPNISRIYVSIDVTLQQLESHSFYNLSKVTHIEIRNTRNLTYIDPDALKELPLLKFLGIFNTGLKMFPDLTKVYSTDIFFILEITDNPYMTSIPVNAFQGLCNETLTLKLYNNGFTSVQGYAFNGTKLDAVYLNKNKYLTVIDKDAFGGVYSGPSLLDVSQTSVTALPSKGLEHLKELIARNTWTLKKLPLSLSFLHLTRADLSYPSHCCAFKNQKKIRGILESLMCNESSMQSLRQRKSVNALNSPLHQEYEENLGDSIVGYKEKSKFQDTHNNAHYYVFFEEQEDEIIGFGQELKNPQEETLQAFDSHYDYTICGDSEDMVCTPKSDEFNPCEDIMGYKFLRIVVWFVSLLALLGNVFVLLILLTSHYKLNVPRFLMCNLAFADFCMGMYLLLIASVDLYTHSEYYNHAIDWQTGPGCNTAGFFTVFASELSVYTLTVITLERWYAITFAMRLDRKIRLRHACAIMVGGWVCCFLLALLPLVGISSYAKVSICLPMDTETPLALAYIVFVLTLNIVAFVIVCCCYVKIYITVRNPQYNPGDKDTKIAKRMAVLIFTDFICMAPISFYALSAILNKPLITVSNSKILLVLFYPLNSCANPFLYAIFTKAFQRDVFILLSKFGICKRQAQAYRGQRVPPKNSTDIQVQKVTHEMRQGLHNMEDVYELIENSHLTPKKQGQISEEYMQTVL

CCNC(=O)C1CC(C)CCC1C(C)C (stereo unspecified)
inactive: Potency [1] | outcome [2] | outcome [3] | outcome [4] | Potency [5] | activity change, positive = activation [6] -8.38% | outcome [7] | Potency [8] | outcome [9]

CC1COc2ccccc2N1 (stereo unspecified)
inactive: Potency [1] | outcome [2] | outcome [3] | outcome [4] | Potency [5] | Potency [10] | activity change, positive = activation [6] 13.7% | outcome [9]

CC(=O)/C=C/C1C(C)=CCC(C)C1(C)C (stereo unspecified)
inactive: Potency [1] | outcome [2] | outcome [3] | outcome [4] | Potency [5] | Potency [10] | activity change, positive = activation [6] -6.15% | outcome [7] | Potency [8] | outcome [9]

CCCC/C=C\CCCCCCCCCC=O
inactive: Potency [1] | outcome [2] | outcome [3] | outcome [4] | Potency [5] | Potency [10] | activity change, positive = activation [6] 2.29% | outcome [7] | Potency [8] | outcome [9]

Cc1nc2n(c(=O)c1CCN1CCC(c3noc4cc(F)ccc34)CC1)CCC[C@H]2O
inactive: activation [1] -7.95% [at 19 µM] | activity change, negative = cytotoxicity [2] 1.15% [at 15.8 µM] | activation (H2AX phosphorylation) [3] -1.87% [at 31.6 µM] | activation [4] -0.458% [at 15.8 µM] | activity change, negative = cytotoxicity [5] -0.277% [at 31.6 µM] | activity, negative = inhibition [10] 3.9% [at 19 µM] | activity change, positive = activation [6] 2.19% [at 19 µM] | activity change, negative = cytotoxicity [7] 1.28% [at 15.8 µM] | cytotoxicity [9] 0.136% [at 15.8 µM]

CNC(=O)[C@H]1O[C@@H](n2cnc3c(NCc4cc(Cl)ccc4OCc4cc(C)no4)ncnc32)[C@H](O)[C@@H]1N
inactive: Potency [1] | outcome [2] | outcome [3] | outcome [4] | Potency [5] | Potency [10] | activity change, positive = activation [6] -1.8% | outcome [7] | Potency [8] | outcome [9]

C[Si](C)(C)C
inactive: Potency [1] | outcome [2] | outcome [3] | outcome [4] | Potency [5] | Potency [10] | activity change, positive = activation [6] -1.98% | outcome [7] | Potency [8] | outcome [9]

CCCCOC(=O)c1ccccc1
inactive: Potency [1] | outcome [2] | outcome [3] | outcome [4] | Potency [5] | Potency [10] | activity change, positive = activation [6] 1.54% | outcome [7] | Potency [8] | outcome [9]

COC(=O)CCc1ccc(OCC(O)CNC(C)C)cc1 (stereo unspecified)
inactive: Potency [1] | outcome [2] | outcome [3] | outcome [4] | Potency [5] | Potency [10] | activity change, positive = activation [6] 8.83% [at 42.5 µM] | Potency [8] | outcome [9]

CC(=O)N[C@@H](CCC(=O)O)C(=O)O
inactive: Potency [1] | outcome [2] | outcome [3] | outcome [4] | Potency [5] | Potency [10] | activity change, positive = activation [6] 5.46% [at 42.5 µM] | Potency [8] | outcome [9]

CC(C)CC(=O)O
inactive: Potency [1] | outcome [2] | outcome [3] | outcome [4] | Potency [5] | Potency [10] | activity change, positive = activation [6] 4.14% | outcome [7] | Potency [8] | outcome [9]

BrCc1cccc(Oc2ccccc2)c1
inactive: Potency [1] | outcome [2] | outcome [3] | outcome [4] | Potency [5] | Potency [10] | activity change, positive = activation [6] 0.526% | Potency [8] | outcome [9]

CCCCCCCCCCl
inactive: Potency [1] | outcome [2] | outcome [3] | outcome [4] | Potency [5] | activity change, positive = activation [6] 2.84% | outcome [7] | Potency [8] | outcome [9]

COC(=O)C1CC(=O)C(C(=O)OC)CC1=O (stereo unspecified)
inactive: activation [1] -7.69% [at 8.39 µM] | activity change, negative = cytotoxicity [2] 4.68% [at 6.97 µM] | activation (H2AX phosphorylation) [3] 1.21% [at 14 µM] | activation [4] 0.935% [at 7.01 µM] | activity change, negative = cytotoxicity [5] -2.76% [at 14 µM] | activity change, positive = activation [6] -0.229% [at 8.39 µM] | activity change, negative = cytotoxicity [7] 1.03% [at 6.97 µM] | activity change, negative = cytotoxic [8] 1.1% [at 6.97 µM] | cytotoxicity [9] -3.09% [at 6.97 µM]

COc1ccc(Br)c(C)c1
inactive: Potency [1] | outcome [2] | outcome [3] | outcome [4] | Potency [5] | Potency [10] | activity change, positive = activation [6] -0.068% | Potency [8] | outcome [9]

O=C1O[C@@H]2[C@@H](O)[C@H](O)O[C@@H]2[C@H]1O
inactive: Potency [1] | outcome [2] | outcome [3] | outcome [4] | Potency [5] | activity change, positive = activation [6] -1.02% | outcome [7] | outcome [9]

CCC(C)NC(N)=O (stereo unspecified)
inactive: Potency [1] | outcome [2] | outcome [3] | outcome [4] | Potency [5] | outcome [7] | Potency [8] | outcome [9]

CCN(C)C(=O)Oc1cccc([C@H](C)N(C)C)c1
inactive: Potency [1] | outcome [2] | outcome [3] | outcome [4] | Potency [5] | outcome [7] | Potency [8] | outcome [9]

O=C(OCc1ccccc1)C(=O)OCc1ccccc1
inactive: Potency [1] | outcome [2] | outcome [3] | outcome [4] | Potency [5] | activity change, positive = activation [6] 0.466% | outcome [7] | Potency [8] | outcome [9]

CC(C)N(c1ccccc1)C(C)C
inactive: Potency [1] | outcome [2] | outcome [3] | outcome [4] | Potency [5] | outcome [7] | Potency [8] | outcome [9]

CC1(C)S[C@@H]2[C@H](N=CN3CCCCCC3)C(=O)N2[C@H]1C(=O)O
inactive: Potency [1] | outcome [2] | outcome [3] | outcome [4] | Potency [5] | outcome [7] | Potency [8] | outcome [9]

O=C1CC(c2ccc(Cl)cc2)CC(=O)N1
inactive: Potency [1] | outcome [2] | outcome [3] | outcome [4] | Potency [5] | outcome [7] | Potency [8] | outcome [9]

BrCCCCCBr
inactive: Potency [1] | outcome [2] | outcome [3] | outcome [4] | Potency [5] | activity change, positive = activation [6] 6.39% | outcome [7] | Potency [8] | outcome [9]
